PubChem BioAssay (NCI)
This is part of a sample that, as a whole, favours compounds with a hit. Of some 83,000 tested, about 20% had one in any assay.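 Growth was measured after 48 h exposure to one concentration of compound in 96-well plates. Values under 10 count as active.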 A number with no mark means an inactive call. Active and inactive are the calls of the source.

These molecules were tested on HL-60(TB) leukemia (assay: NCI-60 one-dose screen, 48 h (100 = growth as untreated, 0 = no growth, -100 = all killed)). Conditions: 10 µM unless noted.

SMILES	growth
COc1ccc2c(c1)C(C)Cc1c(Cl)ncnc1N2C (stereo unspecified)	-0.632% (active)
N=C(N)c1ccc(-c2ccc(-c3ccccc3)s2)cc1F	-73.1% (active)
COc1ccc(-c2cc(-c3ccc(Cl)cc3)nc(SCCCCCCC(=O)NO)n2)cc1	-18.2% (active)
O=C(Nc1cccc(Br)c1)c1cc(=O)[nH]c2ccccc12	108%
CCN1C(=O)N(c2ccccc2)C2Nn3c(s/c(=C4\C(=O)N(C(C)C)c5ccccc54)c3=O)=NC21 (stereo unspecified)	97.8%
CCOc1c(OC)cc2c(c1O)C(=O)N[C@@H]1[C@@H](O)[C@@H](O)[C@H](O)C[C@@H]21	100%
O=[N+]([O-])c1ccc(/C=C/C=C/c2ccccc2)c(Cl)c1	91.9%
O=C(O)C(Cc1ccccc1)C(=O)O	107%
O=C(Nc1ccc(Cl)cc1)Nc1nc2ccc(OC(F)(F)F)cc2o1	83.3%
Nc1cc(Br)c(-c2nnc(CCC(=O)c3nc4ccccc4[nH]3)o2)c(Br)c1	88%
C=C(C)[C@@H]1CC[C@]2(C(=O)N3CCN(C)CC3)CC[C@]3(C)[C@H](CC[C@@H]4[C@@]5(C)C/C(=C/c6cccnc6)C(=O)C(C)(C)[C@@H]5CC[C@]43C)[C@@H]12	-4.95% (active)
Cc1ccc(-c2c3c(N)c4c(nc3nc3c2c(C)nn3-c2ccccc2)CCCC4)cc1	98.5%
COc1ccc2nc3cc(Cl)ccc3c(NCCCNCCO)c2c1	-14.3% (active)
COc1ccc(-c2cc(-c3ccc(OC)c(OC)c3)nc(SCCCC(=O)NO)n2)cc1	-34.9% (active)
Nc1ncc(-c2ccc3ncnc(N4CCc5cc(F)c(Cl)cc54)c3c2)cn1	56.5%
C=C1C(=O)O[C@H]2[C@H]1CC/C(COC(=O)/C=C/c1cccnc1)=C\CC[C@@]1(C)O[C@@H]21	-28% (active)
COc1ccc(-c2cc(-c3cccc(NS(C)(=O)=O)c3)nc(N)c2C#N)cc1	0.807% (active)
O=C(Nc1cccc(C(=O)N2CCc3ccc(Cl)cc32)c1)c1ccco1	1.39% (active)

SMILES	growth
C=C1C(=O)O[C@H]2[C@H]1CC/C(Cn1cc(-c3cc(C)c(C)cc3C)nn1)=C\CC[C@@]1(C)O[C@@H]21	-9.09% (active)
CC(c1ccccc1)N1C(=O)CSC1=S (stereo unspecified)	-40.6% (active)
COc1ccc(-c2cn(-c3ccc(Cl)cc3)c(SCC(=O)c3ccc([N+](=O)[O-])cc3)n2)cc1	84%
Nc1ncnc2c1N=C(c1ccc3c(c1)OCO3)CC(c1ccc([N+](=O)[O-])cc1)N2 (stereo unspecified)	88.7%
COc1cc2c(cc1O)CC[C@@H]1[C@@H]2CC[C@]2(C)[C@@H](OCCN(C)C)CC[C@@H]12	87.6%
N#Cc1nc2c(S(=O)(=O)c3ccccc3)c(N)n(Cc3cccnc3)c2nc1C#N	53%
O=C(O)CSc1ccc(NCc2oc(CO)cc(=O)c2O)cc1	69.3%
Nc1c(C(=O)Nc2ccncc2)sc2nc3c(cc12)CCCCC3	55.5%
CC1(C)N=C(N)N=C(N)N1c1ccc(S(=O)(=O)Nc2nccs2)cc1	101%
N#Cc1c(-c2ccccc2)cc(-c2ccccc2)n(CCCC(=O)NO)c1=O	10.2%
CC(=O)OCCC/C(=C/c1cc2ccccc2c2ccccc12)[N+](=O)[O-]	-52.1% (active)
C=C(CNCCO)[C@@H]1CC[C@]2(CO)CC[C@]3(C)[C@H](CC[C@@H]4[C@@]5(C)CCC(NCCc6ccc(O)cc6)C(C)(C)[C@@H]5CC[C@]43C)[C@@H]12 (stereo partly specified)	-52.2% (active)
COc1cc2cc(c1Cl)N(C)C(=O)C[C@H](OC(=O)[C@H](C)N(C)C(C)=O)[C@]1(C)O[C@H]1[C@H](C)[C@@H]1C[C@@](O)(NC(=O)O1)[C@H](OC)C=C/C=C(\C)C2	-25.6% (active)
Cc1ccc2c(c1)c(Sc1ccc(C(=O)NO)cc1)c1n2CN(C)CC1	21.4%
CCOC(=O)c1cn2ncnc(Oc3ccc(NC(=O)NCCN(C)C)c(Cl)c3)c2c1C	98.6%
CCC(CO)Nc1nc2ccc(Cl)cc2c2ccccc12 (stereo unspecified)	25%
CN1CCN(Cc2ccc(NC(=O)c3cncc(C#Cc4c(N)ncc5c(F)cccc45)c3)cc2C(F)(F)F)CC1	-60.4% (active)
CN(C)c1ccc([C@@H](C(=O)Nc2cccc([N+](=O)[O-])c2)N(C(=O)c2cc3ccccc3[nH]2)c2cccc([N+](=O)[O-])c2)cc1	97.8%
